Assay results taken from PubChem BioAssay AID2314 (National Center for Advancing Translational Sciences (NCATS), 2010).
In all, about 300,000 compounds went through this assay and about 37,000 (12%) were called active. For the sample, actives were picked, then their nearest neighbours and some compounds at random. Unmarked numbers belong to inactive results. Cut-off read from the data, not from the text of the source: active = max response mostly above about 13% (no sharp cut-off); inactive = mostly below about 14%.

Assay: Cycloheximide Counterscreen for Small Molecule Inhibitors of Shiga Toxin; note: read at 38.3 µM for the half of the compounds with a filed dose; 0% is about no effect
Conditions: cell reporter, cycloheximide protein synthesis inhibition counterscreen; stronger effect = higher value

With `Cc1ccc(CNC(=O)C(=O)c2cn(CC(=O)N3CCOCC3)c3ccccc23)cc1` the max response was 17.6% (active).
With `CC1CCN(C(=O)Cn2cc(C(=O)c3ccco3)c3ccccc32)CC1` the max response was 23% (active).
For `Cc1ccc(CNC(=O)C(=O)c2cn(CC(=O)N3CCCC3)c3ccccc23)cc1`, the max response was 20.3% (active).
For `COc1cccc(NC(=O)C(=O)c2cn(CC(=O)N3CCOCC3)c3ccccc23)c1`, the max response was 37.8% (active).
In the case of `c1ccc2sc(SNC3CCCCC3)nc2c1`, the max response is reported as 43.3% (active).
For `COc1ccc2c(c1)cc1n2CCN=C1NN`, the max response was 64.4% (active).
With `COc1cccc(-c2noc(C3CCCN(C(=O)c4ccc(F)cc4)C3)n2)c1` (stereo unspecified) the max response was 20.6% (active).
With `CC(C)c1ccc(-c2noc(C3CCCN(S(C)(=O)=O)C3)n2)cc1` (stereo unspecified) the max response was 39.9% (active).
With `COc1ccc(NC(=O)N2CCCC(c3nc(-c4ccc(F)cc4)no3)C2)cc1` (stereo unspecified) the max response was 27.8% (active).
For `O=C(c1cccs1)N1CCCC(c2nc(-c3ccc(F)cc3)no2)C1` (stereo unspecified), the max response was 26.6% (active).
In the case of `Cc1ccc(-c2noc(C3CCCN(C(=O)c4cccc(Cl)c4)C3)n2)o1` (stereo unspecified), the max response is reported as 47.3% (active).
In the case of `Cc1[nH]c2c(C(=O)N3CCCC(CCC(=O)NCc4ccccc4F)C3)cccc2c1C` (stereo unspecified), the max response is reported as 18.9% (active).
In the case of `CC(C)(C)c1ccc(OC2=CS(=O)(=O)c3ccccc32)cc1`, the max response is reported as 81.1% (active).
With `Cn1c(=O)c2c(nc(OCc3cccnc3)n2Cc2ccccc2)n(C)c1=O` the max response was 14.9% (active).
With `Cc1cccc(-n2c(O)c(C=Nc3ccccc3N)c(=O)[nH]c2=O)c1` the max response was 39.4% (active).
With `O=C(N/N=C/c1ccccc1O)C1CCCC1` the max response was 28% (active).
In the case of `COC(=O)c1ccc(Oc2nc(NC(C)C)nc(SC)n2)cc1`, the max response is reported as 9.19% (active).
With `Cn1cccc1C(=O)Nc1nccs1` the max response was 18.6% (active).

Compared with `N#Cc1ccc(Cn2cc(C(=O)c3ccco3)c3ccccc32)cc1`, `Cc1cccc(NC(=O)Cn2cc(C(=O)c3ccco3)c3ccccc32)c1` is lower in max response: 21.7% for the first, -2.38% for the second.

Compared with `COc1cccc(NC(=O)CS(=O)(=O)c2cn(CC(=O)N3CCOCC3)c3ccccc23)c1`, `O=C(Nc1ccc(F)cc1)C(=O)c1cn(CC(=O)N2CCOCC2)c2ccccc12` is higher in max response: -5.36% for the first, -0.871% for the second.

Going from `CN(Cc1ccccc1)C(=O)C(=O)c1cn(CC(=O)N2CCCC2)c2ccccc12` to `O=C(NCc1ccco1)C(=O)c1cn(CC(=O)N2CCCCCC2)c2ccccc12`, the max response rises from -3.43% to 2.39%.

Compared with `O=C(NCCCn1ccnc1)C(=O)c1cn(CC(=O)N2CCCCCC2)c2ccccc12`, `CN1CCN(C(=O)C(=O)c2cn(CC(=O)N3CCCC3)c3ccccc23)CC1` is lower in max response: 10.1% for the first, -2.55% for the second.

Going from `COc1ccc(C(CNC(=O)c2ccc(S(=O)(=O)Nc3ccccc3F)cc2)N(C)C)cc1` (stereo unspecified) to `COc1ccc(CN2CCC(=O)c3ccccc3S2(=O)=O)cc1`, the max response rises from -6% to -4.16%.

Going from `COC(=O)c1cccc(N(C(=O)c2ccco2)C(C(=O)NC2CCCC2)c2ccco2)c1` (stereo unspecified) to `COC(=O)c1cccc(N(CC(=O)NCC2CCCO2)C(=O)CCC(=O)Nc2cc(C)on2)c1` (stereo unspecified), the max response falls from -1.82% to -2.44%.

Going from `COc1cc(CNC2CCCCC2)c(Br)cc1OC1CCCC1` to `COc1ccc(S(=O)(=O)N2CCN(C(=S)NCC3CCCO3)CC2)cc1OC` (stereo unspecified), the max response rises from -7.03% to -1.28%.

Going from `CCc1ccc(CN(C)C(=O)C2CCC(=O)N(Cc3cccc(OC)c3)C2)nc1` (stereo unspecified) to `CCn1nc(C)cc1C(=O)N1CCCC(C(=O)c2cccc(OC)c2)C1` (stereo unspecified), the max response falls from 4.36% to 2.78%.

Going from `CCn1nc(C)c(NC(=O)/C=C/c2ccc(OC)c(COc3ccc(Br)cc3)c2)c1C` to `COc1cc(C(=O)NCc2ccc3c(c2)cc(C)n3C)cc(OC)c1OC`, the max response falls from 2.79% to -6.41%.

Compared with `CCCc1cc(=O)oc2c(C)c(OC(C)C(=O)NCC(O)c3ccccc3)ccc12` (stereo unspecified), `COc1ccccc1CNC(=O)c1cc(=O)c2ccccc2o1` is higher in max response: -2.74% for the first, 28.7% for the second.

First: Cc1ccc(S(=O)(=O)NCC(=O)N(CC(=O)NCC2CCCO2)c2cccc(F)c2)cc1 (stereo unspecified)
Second: Cc1ccc(C(C(=O)NCC2CCCO2)N(C(=O)c2snc(C(N)=O)c2N)c2ccc(C(C)C)cc2)o1 (stereo unspecified)
The max response of the first is lower: 1.36% for the first, 8.94% for the second.

First: CC(=O)NCC(=O)NC1CCCc2c1cnn2-c1ccccc1F (stereo unspecified)
Second: CSc1ncccc1C(=O)N1CCCC(CCC(=O)NCc2ccccc2F)C1 (stereo unspecified)
The max response of the first is higher: 5.35% for the first, -1.29% for the second.

Compared with `CCOC(=O)C(=CNNc1ccsc1C(=O)OC)C(=O)OCC`, `COc1ccccc1C(=O)OCC(=O)NCCNC(=O)COC(=O)c1ccccc1OC` is lower in max response: 12.1% for the first, -1.55% for the second.

Going from `O=C1CN(c2nc(-c3ccccc3)c3cc(Br)ccc3n2)c2ccccc2N1` to `Cc1ccc2nc(C)c3c(c2c1)N(c1ccccc1)CC3`, the max response rises from -2.03% to -1.78%.

Going from `O=S(=O)(NCC1CN(S(=O)(=O)c2ccc3c(c2)OCCO3)C1)c1c(F)cccc1F` to `Cc1ccc(S(=O)(=O)N2CCC(C)CC2)cc1C(=O)NCc1ccccn1`, the max response rises from -7.82% to 5.45%.

First: Cc1sc2ncnc(Sc3nc4ccccc4s3)c2c1C
Second: O=C1NC(Nc2nc3ccccc3s2)(C(F)(F)F)C(=O)N1C1CCCCC1 (stereo unspecified)
The max response of the first is lower: -3.1% for the first, 0.879% for the second.

First: Cc1c(CC(=O)N2CCN(C(=O)C3COc4ccccc4O3)CC2)c(=O)oc2c(O)c(O)ccc12 (stereo unspecified)
Second: O=C(CCC1CCCN(Cc2ccc(O)c(Cl)c2)C1)NCc1ccccc1F (stereo unspecified)
The max response of the first is lower: -3.9% for the first, -1.08% for the second.

First: CCOc1ccccc1OCCCNCc1ccccc1
Second: Cn1c(=O)c2c(nc(NCCc3ccccc3)n2Cc2ccccc2)n(C)c1=O
The max response of the first is lower: -2.14% for the first, -1.53% for the second.

Compared with `Cc1cccc(OCC(O)CN2CCN(S(=O)(=O)c3ccc(C)cc3C)CC2)c1` (stereo unspecified), `CCc1nc2ccc(C(=O)N3CCN(c4cccc(Cl)c4)CC3)cc2nc1CC` is lower in max response: 6.97% for the first, -0.581% for the second.

First: CC(C)c1ccc(NC(=O)C2CCCN(S(=O)(=O)c3cccnc3)C2)cc1 (stereo unspecified)
Second: CC(=O)Nc1ccc(S(=O)(=O)N2CCC(NC(=O)c3ccccc3)CC2)cc1
The max response of the first is higher: 5.83% for the first, -2% for the second.

First: COc1ccc(NC2CCCN(C(=O)c3ccncc3)C2)cc1 (stereo unspecified)
Second: O=C(c1ccc(F)cc1)N1CCCC(c2nc(-c3cccs3)no2)C1 (stereo unspecified)
The max response of the first is lower: -1.48% for the first, 20.3% for the second.

Compared with `COc1cc(-c2noc(C3CCCN(S(=O)(=O)c4cccc(Cl)c4)C3)n2)cc(OC)c1OC` (stereo unspecified), `O=C(Cc1cccs1)N1CCCC(c2nc(-c3ccc(S(=O)(=O)N4CCCC4)cc3)no2)C1` (stereo unspecified) is higher in max response: -4.41% for the first, -2.82% for the second.

First: CCN(C(=O)C1CCCN(c2nc(-c3ccc(OC)cc3)no2)C1)c1ccc(OC)cc1 (stereo unspecified)
Second: COC(=O)c1ccc(Oc2nc(Nc3ccc(F)cc3)nc(N3CCCC3)n2)cc1
The max response of the first is lower: -1.83% for the first, 0.283% for the second.

Going from `O=C(c1ccc(F)cc1)N1CCCC(C(=O)N2CCCCC2)C1` (stereo unspecified) to `CS(=O)(=O)N(CC(=O)N1CCCCCC1)c1cccc(Cl)c1Cl`, the max response rises from -3.54% to -2.66%.

Compared with `NC(=O)C1CC(=O)N(c2ccc(OCC(=O)NCc3ccccc3)cc2)C1` (stereo unspecified), `NC(=O)c1oc2ccccc2c1NC(=O)CS(=O)(=O)c1ccccc1` is higher in max response: -2.39% for the first, 14.9% for the second.

First: C=CCOc1cccc(CNCc2cccnc2)c1
Second: O=S1(=O)N=C(N(CCO)/N=C/c2ccccc2F)c2ccccc21
The max response of the first is higher: 1.07% for the first, -7.2% for the second.

First: COc1ccc(/C=C2/C(=O)OCc3cc(OC)c(OC)cc32)c(OC)c1
Second: COc1cc(NC(=O)NCC2CCN(Cc3ccc(C)cc3)CC2)cc(OC)c1OC
The max response of the first is higher: -1.45% for the first, -2.97% for the second.

First: CC(=O)c1cccc(NC(=O)C2CCN(C(=O)c3ccccc3Cl)CC2)c1
Second: Cc1c(CN2CCCC(C(=O)c3cccc(Cl)c3)C2)c(=O)n(-c2ccccc2)n1C (stereo unspecified)
The max response of the first is higher: -2.1% for the first, -3.35% for the second.

Compared with `COc1cccc(NC(=O)CCc2nnc3ccc(N4CCC(C)CC4)nn23)c1`, `CCNc1nc(Oc2ccc(C(=O)OC)cc2)nc(N2CCOCC2)n1` is higher in max response: -5.83% for the first, -3.34% for the second.

Going from `COc1ccccc1CN1CCNC(=O)C1CC(=O)N(C)CC1CCOCC1` (stereo unspecified) to `O=S1(=O)C=C(SCCN2CCCC2)c2ccccc21`, the max response rises from -1.38% to 4.83%.

Compared with `Cc1cccc2c1-c1sc(C(=O)NCCCN3CCc4ccccc4C3)cc1CO2`, `O=C(O)c1ccccc1-c1ccccc1C(=O)Nc1nccs1` is lower in max response: 1.19% for the first, -6.56% for the second.

Compared with `CCOC(=O)Cc1csc(SCC(=O)NC(C)C23CC4CC(CC(C4)C2)C3)n1` (stereo unspecified), `CC(NC(=O)C(=O)Nc1nccs1)c1ccccc1` (stereo unspecified) is higher in max response: -2.6% for the first, -0.875% for the second.

First: CS(=O)(=O)N1CCCC(C(=O)Nc2ccccc2C(F)(F)F)C1 (stereo unspecified)
Second: Cc1cccc(-n2c(O)c(/C=N/N3CCOCC3)c(=O)[nH]c2=S)c1
The max response of the first is higher: 0.965% for the first, -8.26% for the second.

First: CN1C(=O)c2cccc3c(N)ccc(c23)C1=O
Second: CC1(C)Oc2ccc3ccc(=O)oc3c2/C(=N/O)C1=O
The max response of the first is lower: -4.64% for the first, 7.27% for the second.

Going from `C=CCOc1nc2c(c(=O)n(C)c(=O)n2C)n1Cc1ccc(Cl)cc1Cl` to `CCOc1ccc(NC(=O)CC(Cc2ccc(Cl)cc2)C(=O)O)cc1` (stereo unspecified), the max response rises from -2.08% to -1.1%.

Compared with `Cc1cccc(-n2c(O)c(C=NC34CN5CN(CN(C5)C3)C4)c(=O)[nH]c2=O)c1`, `Oc1ccccc1C=NC1CCCCC1N=Cc1ccccc1O` (stereo unspecified) is lower in max response: 8.1% for the first, 6.63% for the second.

In the case of `COc1ccc(/C=N/NC(=O)C2CC2)c(OC)c1OC`, the max response is reported as 3.25%.
